PubChem BioAssay (NCI)
This is part of a sample that, as a whole, favours compounds with a hit. Of some 83,000 tested, about 20% had one in any assay.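 Interpretation: 100, growth as untreated; towards 0, rising growth inhibition; 0, no net growth; 0 to -100, cell death. Compounds scoring below 10 were considered active.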 A number with no mark means an inactive call. The source made the active and inactive calls.

The compounds below were run on HL-60(TB) leukemia (assay: NCI-60 one-dose screen, 48 h (100 = growth as untreated, 0 = no growth, -100 = all killed)). Details: 10 µM unless noted.

Compound	growth
NC(N)=N/N=C(\N=Nc1ccccc1)c1ccc(Cl)cc1	-8.35% (active)
O=[n+]1c2ccccc2n([O-])c2cc(Cl)ccc21	-0.993% (active)
C=C1CCC2C(C)(CO)C(O)CCC2(C)C1C/C=C1/C(=O)OCC1O/C=C/c1ccccc1 (stereo not given)	7.31% (active)
O=C1CCC(C(=O)N/N=C/c2cc(F)ccc2F)N1 (stereo not given)	99.2%
Clc1ccc(Nc2ccnc(N3CCN(c4ccnc5cc(Cl)ccc45)CC3)n2)cc1	72.1%
COC(=O)c1ccc2c(c1)Oc1ccc(Cl)cc1-c1cc(C)nn1-2	103%
COc1cc(C2C=C(c3ccc(C)cc3)Nc3nc(SC)[nH]c(=O)c32)ccc1Oc1ccnc2cc(Cl)ccc12 (stereo not given)	104%
Cn1c(=O)c(F)c(Nc2ccc(I)cc2F)c2c(=O)n(C[C@@H](O)CO)cnc21	15.8%
C=C1C(=O)OC2CC1C(OC(C)=O)C/C(C)=C/CC/C(C)=C\CCC2(C)O (stereo not given)	-51.9% (active)
CCCCc1ccc(C(O)(CCN2CC3CCC(CC3)C2)c2ccccc2)cc1 (stereo not given)	84.5%
Oc1ccc(Br)cc1/C=N/NC(=S)NC12CC3CC(CC(C3)C1)C2	-25.8% (active)
Cc1nc2cc(Nc3nc(Nc4ccc(F)cc4)nc(N4CCN(C)CC4)n3)ccc2n1Cc1ccccc1	-56.9% (active)
C=CCCCCCCCCC(=O)[O][Sn]([CH2]CCC)([CH2]CCC)[CH2]CCC	-15.1% (active)
Nc1cc(Br)cc2c1[nH]c(=O)c1ccccc12	91.6%
COC(=O)c1c2c(c[n+]([O-])c1C)C(=O)C(NCc1ccccc1)=CC2=O	-34.5% (active)
